Assay outcomes from PubChem.
D1 mod – allosteric modulators of human D1 dopamine receptor; HEK293 D1, CRE-luciferase, dopamine EC30 potentiation; actives deviate in either direction; 58,000 tested, 5.9% active; B-score at 10 µM;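 active means luminescence count or its row- and column-corrected plate score outside the 99.7% band of the plate's sample wells, on either side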
CYP2C19 inh – blocks human cytochrome P450 2C19. CYP2C19 Supersomes, luciferin-H EGE luminescence, 30 min. inhibition, % at 5 µM. 96,000 tested, 21% active. AID 778;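 active means CYP2C19 inhibition above a set limit at 5 µM in the primary screen, cut at about 50% in these data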
CYP2C19 act – activators of human cytochrome P450 2C19; P33261; recombinant CYP2C19, luciferin-H EGE luminescence; stronger effect = higher value; 0 = fully inhibited enzyme, 1 = untreated enzyme; activation factor at 5 µM; 96,000 tested, under 10 active;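 active means activation factor of at least 2 at 5 µM in the primary screen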
hDAT+cocaine – changed human dopamine transporter uptake under cocaine IC80; Q01959; LLC-PK1 hDAT cells, [14C]-dopamine uptake with cocaine IC80; actives deviate in either direction; AID 449768; 110,000 tested, 1.3% active; B-score at 10 µM;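 active means Z score or B-score, a plate-position-corrected score, falls beyond the plate's 99.7% confidence bounds, in either direction; inactive means both scores lie inside the 99.7% bounds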
CYP2C9 act – CYP2C9 (human) activation | P11712 | recombinant CYP2C9, luciferin-H conversion, luminescence; stronger effect = higher value; factor 1 = untreated enzyme, 0 = blocked | activation factor at 5 µM | 96,000 tested, 1.4% active;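 active means activation factor of 2 or more for CYP2C9 at a 5 µM dose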
Target sequence (P11712 whole entry, looked up): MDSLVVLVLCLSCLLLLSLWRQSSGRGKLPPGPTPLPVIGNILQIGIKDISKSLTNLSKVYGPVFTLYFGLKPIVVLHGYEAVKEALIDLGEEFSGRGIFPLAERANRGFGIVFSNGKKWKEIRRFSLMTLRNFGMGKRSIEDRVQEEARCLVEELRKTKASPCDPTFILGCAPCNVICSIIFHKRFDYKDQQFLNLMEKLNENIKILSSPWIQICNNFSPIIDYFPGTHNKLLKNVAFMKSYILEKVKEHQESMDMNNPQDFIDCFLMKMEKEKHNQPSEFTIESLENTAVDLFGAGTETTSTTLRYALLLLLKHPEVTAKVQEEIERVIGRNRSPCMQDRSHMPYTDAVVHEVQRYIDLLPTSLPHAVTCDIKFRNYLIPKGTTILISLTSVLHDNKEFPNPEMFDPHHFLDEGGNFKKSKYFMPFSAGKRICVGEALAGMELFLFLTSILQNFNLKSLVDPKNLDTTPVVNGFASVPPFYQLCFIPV
CYP2C9 inhib – inhibitors of human CYP2C9 | CYP2C9 Supersomes, luciferin-H conversion, luminescence | inhibition, % at 5 µM | 96,000 tested, 20% active;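 active means blocking of liver enzyme CYP2C9 beyond about 50% at 5 µM, limit read from the data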
Numbers stand for hits. Hits are enriched below; roughly 28% of the tested compounds scored in any of these assays.

How did COC(=O)c1cccc(S(=O)(=O)N(Cc2ccco2)Cc2cc3ccc(OC)cc3[nH]c2=O)c1 do in these assays?
D1 mod: inactive; CYP2C19 inh: inactive; CYP2C19 act: inactive; hDAT+cocaine: inactive; CYP2C9 act: inactive; CYP2C9 inhib: 51.5

What do the screens show for `Cc1nc(C)c(-c2csc(NCc3ccccc3)n2)s1`?
D1 mod: inactive; CYP2C19 inh: 83; CYP2C19 act: inactive; hDAT+cocaine: inactive; CYP2C9 act: inactive; CYP2C9 inhib: inactive

How did Cc1ccccc1Nc1nnc(SCC(=O)NC(=O)NCc2ccco2)s1 do in these assays?
CYP2C19 inh: inactive; CYP2C19 act: inactive; CYP2C9 act: inactive; CYP2C9 inhib: inactive

Results for COc1cc(OC)cc(-c2cc3nc(C)cc(N4CCN(C(=O)c5ccco5)CC4)n3n2)c1 ?
CYP2C19 inh: 55; CYP2C19 act: inactive; CYP2C9 act: inactive; CYP2C9 inhib: inactive

How did Cc1ccc(S(=O)(=O)CCCS(=O)(=O)c2ccc(C)cc2)cc1 do in these assays?
CYP2C19 inh: 51.9; CYP2C19 act: inactive; hDAT+cocaine: inactive; CYP2C9 act: inactive; CYP2C9 inhib: inactive

How did Cc1nc(NC(=O)COC(=O)C(NC(=O)c2ccco2)C(C)C)c(Cl)cc1Cl (stereo not given) do in these assays?
D1 mod: inactive; CYP2C19 inh: 95; CYP2C19 act: inactive; hDAT+cocaine: inactive; CYP2C9 act: inactive; CYP2C9 inhib: inactive

Results for CN1CCN(C(=O)C2=C[C@H](c3ccc4c(c3)OCO4)C[C@H](OCCCCO)O2)CC1 ?
hDAT+cocaine: inactive

Results for CCOc1ccccc1N1CCN(S(=O)(=O)c2ccc(F)c(F)c2)CC1 ?
D1 mod: inactive; CYP2C19 inh: inactive; CYP2C19 act: inactive; hDAT+cocaine: inactive; CYP2C9 act: inactive; CYP2C9 inhib: inactive

What do the screens show for `Nc1nnnn1/N=C/c1cccc(O)c1`?
CYP2C19 inh: inactive; CYP2C19 act: inactive; CYP2C9 act: inactive; CYP2C9 inhib: inactive

How did COC(=O)COc1ccc(S(=O)(=O)N2CCOCC2)cc1C do in these assays?
CYP2C19 inh: inactive; CYP2C19 act: inactive; hDAT+cocaine: inactive; CYP2C9 act: inactive; CYP2C9 inhib: inactive

Results for O=C(C1CC1)N(CCN(C(=O)C1CC1)c1ccccc1)c1ccccc1 ?
CYP2C19 inh: inactive; CYP2C19 act: inactive; hDAT+cocaine: inactive; CYP2C9 act: inactive; CYP2C9 inhib: inactive

Results for CCn1c(CSCc2ccc(C)cc2)nnc1SCC(=O)N1CCN(c2ccccc2)CC1 ?
CYP2C19 inh: inactive; CYP2C19 act: inactive; hDAT+cocaine: inactive; CYP2C9 act: inactive; CYP2C9 inhib: 78

What do the screens show for `CC1(C)c2[nH]c3ccccc3c2C[C@H]2C(=O)N(Cc3ccc(F)cc3)C(=O)N21`?
hDAT+cocaine: inactive

What do the screens show for `Cn1c(CN2CCCCC2)c(C#N)c2ccccc21`?
D1 mod: -2.2; CYP2C19 inh: 98; CYP2C19 act: inactive; hDAT+cocaine: inactive; CYP2C9 act: inactive; CYP2C9 inhib: inactive

How did Cc1ccc(Cl)cc1N1CCN(Cc2nnnn2C2CCCCC2)CC1 do in these assays?
D1 mod: inactive; CYP2C19 inh: inactive; CYP2C19 act: inactive; hDAT+cocaine: inactive; CYP2C9 act: inactive; CYP2C9 inhib: 57.6

What do the screens show for `COc1ccc(CN2CC[C@H]3C=CC[C@@H](C(=O)Nc4ccc(Cl)c(C(F)(F)F)c4)[C@H]3C2=O)cc1OC`?
hDAT+cocaine: inactive

What do the screens show for `COc1cccc(OCCn2cc(C(=O)c3ccco3)c3ccccc32)c1`?
D1 mod: inactive; CYP2C19 inh: 86.0; CYP2C19 act: inactive; hDAT+cocaine: inactive; CYP2C9 act: inactive; CYP2C9 inhib: 98.4

How did Nc1ccccc1C#CCCCCO do in these assays?
hDAT+cocaine: inactive

How did Cc1ccc(N(C(=O)c2ccccn2)C2(C(=O)NC3CCCC3)CCCCC2)cc1 do in these assays?
CYP2C19 inh: inactive; CYP2C19 act: inactive; hDAT+cocaine: inactive; CYP2C9 act: inactive; CYP2C9 inhib: 93

How did Cc1ccc(C)c(S(=O)(=O)N2CCN(CC(=O)Nc3cc(C)on3)CC2)c1 do in these assays?
D1 mod: inactive; CYP2C19 inh: inactive; CYP2C19 act: inactive; hDAT+cocaine: inactive; CYP2C9 act: 2.3; CYP2C9 inhib: inactive

How did CCN(CC)c1ccc(-c2nc3cnccn3c2NC2CCCC2)cc1 do in these assays?
CYP2C19 inh: 94; CYP2C19 act: inactive; hDAT+cocaine: inactive; CYP2C9 act: inactive; CYP2C9 inhib: 98

How did COC(=O)[C@@H](NC(=O)Nc1ccccc1F)C(C)C do in these assays?
D1 mod: inactive; CYP2C19 inh: inactive; CYP2C19 act: inactive; hDAT+cocaine: inactive; CYP2C9 act: inactive; CYP2C9 inhib: inactive

What do the screens show for `COc1ccccc1NC(=O)CN1C(=O)C(C)Oc2ccccc21` (stereo not given)?
D1 mod: inactive; CYP2C19 inh: 85; CYP2C19 act: inactive; hDAT+cocaine: inactive; CYP2C9 act: inactive; CYP2C9 inhib: 61

Results for COc1ccc(OCC(O)COc2ccc(OC)cc2)cc1 ?
D1 mod: inactive; CYP2C19 inh: 89; CYP2C19 act: inactive; hDAT+cocaine: inactive; CYP2C9 act: inactive; CYP2C9 inhib: inactive

What do the screens show for `COc1ccc(C2CC(c3ccccc3)=NN2C(=O)c2cccs2)cc1` (stereo not given)?
CYP2C19 inh: inactive; CYP2C19 act: inactive; hDAT+cocaine: inactive; CYP2C9 act: inactive; CYP2C9 inhib: inactive

Results for COc1cc2c(cc1OC)C1=NC(=O)CN1C(SCc1ccccc1)=N2 ?
CYP2C19 inh: inactive; CYP2C19 act: inactive; hDAT+cocaine: inactive; CYP2C9 act: inactive; CYP2C9 inhib: inactive

Results for CCOc1ccc(N(CC(=O)NC2CCCC(C)C2C)S(=O)(=O)c2c(C)noc2C)cc1 (stereo not given) ?
D1 mod: inactive; CYP2C19 inh: inactive; CYP2C19 act: inactive; hDAT+cocaine: inactive; CYP2C9 act: inactive; CYP2C9 inhib: inactive

Results for OCc1ccccc1CNCc1ccccc1 ?
D1 mod: inactive; CYP2C19 inh: 62.0; CYP2C19 act: inactive; hDAT+cocaine: inactive; CYP2C9 act: inactive; CYP2C9 inhib: inactive

Results for CCOC(=O)C1=C(C)N(C)C(=O)NC1c1cccc(O)c1 (stereo not given) ?
D1 mod: inactive; CYP2C19 inh: inactive; CYP2C19 act: inactive; hDAT+cocaine: inactive; CYP2C9 act: inactive; CYP2C9 inhib: inactive

Results for CNc1oc(-c2ccco2)nc1C#N ?
D1 mod: inactive; CYP2C19 inh: inactive; CYP2C19 act: inactive; hDAT+cocaine: inactive; CYP2C9 act: inactive; CYP2C9 inhib: inactive

How did Cc1ccc(CN2C(=O)/C(=C3\SC(N4CCOCC4)=NC3=O)c3cc(Br)ccc32)cc1 do in these assays?
D1 mod: inactive; CYP2C19 inh: inactive; CYP2C19 act: inactive; CYP2C9 act: inactive; CYP2C9 inhib: inactive

What do the screens show for `COc1ccc(COc2cc(-c3cccc(OC)c3)nc3ccc(NC(=O)c4ccccc4)cc23)cc1`?
hDAT+cocaine: inactive
